According to PubChem BioAssay (Tox21):
“And” between values parts separate entries of the source, which are not always exact repeats. Equal values may be shown once. Results filed as inconclusive are left out. Where a call stands in place of a potency, no number is given. Where a structure was tested more than once in an assay, its records may differ in their call. The source made the active and inactive calls. Unless noted, calls come from the whole dose curve.

Experiments:
[1] = qHTS assay to identify small molecule antagonists of the sonic hedgehog signaling (Shh) pathway (AID 1259369); note: nearly all actives have a fitted effect of over 45% in size; note: potency is the fitted concentration of half-maximal effect
Summary of the method: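 Gli1 transcriptional reporter (firefly Luc) in NIH/3T3 background, conditioned-medium activated. 24hr exposure, luminescence endpoint.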

[2] = qHTS assay to identify small molecule agonists of the androgen receptor (AR) signaling pathway in the presence of an antagonist - cell viability counter screen (AID 1259379; active = well fitted curve in the direction sought with a large enough effect in the repeat runs; an effect the other way counts as inactive or inconclusive; note: nearly all actives have a fitted effect of over 25% in size; note: potency is the fitted concentration of half-maximal effect)
Summary of the method: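 Counter screen for cell viability run in parallel with the AR agonist-mode luciferase assay. MDA-kb2 cells were co-treated with nilutamide (3.0uM final) and compounds, then incubated 16 hr at 37C, and CellTiter-Fluor fluorescence was measured.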

[3] = qHTS assay to identify small molecule agonists of the estrogen receptor beta (ER-beta) signaling pathway - cell viability counter screen (AID 1259380; active = well fitted curve in the direction sought with a large enough effect in the repeat runs; an effect the other way counts as inactive or inconclusive; note: nearly all actives have a fitted effect of over 30% in size; note: potency is the fitted concentration of half-maximal effect)
Summary of the method: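 In this qHTS counter screen, HEK293T cells carrying an ER-beta/UAS beta-lactamase reporter, grown in 2% charcoal-stripped FBS, received compound for 16 hr; ATP-based CellTiter-Glo luminescence was then read after 30 min at room temperature.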

[4] = qHTS assay to identify small molecule antagonists of the estrogen receptor beta (ER-beta) signaling pathway - cell viability counter screen (AID 1259382; active = well fitted curve in the direction sought with a large enough effect in the repeat runs; an effect the other way counts as inactive or inconclusive; note: nearly all actives have a fitted effect of over 55% in size; note: potency is the fitted concentration of half-maximal effect)
Summary of the method: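 HEK293T ER-beta-UAS-bla, 2% charcoal-stripped FBS; compounds + 1nM E2 16 hr 37C; CellTiter-Glo luminescence, 30 min RT.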

[5] = target: Estrogen receptor (Homo sapiens) (UniProt P03372); assay: qHTS assay to identify small molecule agonists of the estrogen receptor alpha (ER-alpha) signaling pathway in the presence of an antagonist (AID 1259383); note: top concentration of the series differs between compounds; nearly all actives have a fitted effect of over 15% in size
Sequence of Estrogen receptor (Homo sapiens) (P03372 whole entry, looked up): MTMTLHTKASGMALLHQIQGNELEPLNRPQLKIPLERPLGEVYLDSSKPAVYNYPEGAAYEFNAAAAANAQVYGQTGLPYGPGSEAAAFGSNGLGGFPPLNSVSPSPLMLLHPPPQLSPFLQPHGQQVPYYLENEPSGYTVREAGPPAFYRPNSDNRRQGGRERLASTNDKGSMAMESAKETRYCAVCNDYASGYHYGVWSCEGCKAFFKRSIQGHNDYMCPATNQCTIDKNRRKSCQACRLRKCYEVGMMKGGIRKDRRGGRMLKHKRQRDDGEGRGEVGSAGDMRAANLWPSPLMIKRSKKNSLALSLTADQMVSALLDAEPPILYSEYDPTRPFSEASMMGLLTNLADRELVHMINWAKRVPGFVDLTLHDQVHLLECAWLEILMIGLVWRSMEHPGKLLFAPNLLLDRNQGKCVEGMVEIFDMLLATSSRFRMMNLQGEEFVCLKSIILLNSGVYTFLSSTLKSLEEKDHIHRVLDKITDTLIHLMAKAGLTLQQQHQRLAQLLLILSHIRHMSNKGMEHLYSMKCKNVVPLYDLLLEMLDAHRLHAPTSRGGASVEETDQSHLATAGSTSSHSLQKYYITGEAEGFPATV
Summary of the method: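 ER-alpha agonism measured under antagonist challenge: 10.0nM ICI-182,780 (final) plus compound, 15 concentrations, 22hr, VM7Luc4E2 ERE-luciferase cells. Read by luminescence.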

[6] = qHTS assay to identify small molecule agonists or antagonists of the thyroid stimulating hormone receptor (TSHR) signaling pathway - wild type cell line counter screen (AID 1259384)
Summary of the method: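 Wild-type Hek293 cells, 800/well, 18 h at 37C, then compound with Ro20-1724 for 30 min RT. cAMP by HTRF (cAMP-d2/anti-cAMP cryptate), 1 h RT, fluorescence read. 15 concentrations, triplicates.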

[7] = target: Thyrotropin receptor (Homo sapiens) (UniProt P16473); assay: qHTS assay to identify small molecule antagonists of the thyroid stimulating hormone receptor (TSHR) signaling pathway (AID 1259385); note: nearly all actives have a fitted effect of over 20% in size; note: potency is the fitted concentration of half-maximal effect
Sequence of Thyrotropin receptor (Homo sapiens) (P16473 whole entry, looked up): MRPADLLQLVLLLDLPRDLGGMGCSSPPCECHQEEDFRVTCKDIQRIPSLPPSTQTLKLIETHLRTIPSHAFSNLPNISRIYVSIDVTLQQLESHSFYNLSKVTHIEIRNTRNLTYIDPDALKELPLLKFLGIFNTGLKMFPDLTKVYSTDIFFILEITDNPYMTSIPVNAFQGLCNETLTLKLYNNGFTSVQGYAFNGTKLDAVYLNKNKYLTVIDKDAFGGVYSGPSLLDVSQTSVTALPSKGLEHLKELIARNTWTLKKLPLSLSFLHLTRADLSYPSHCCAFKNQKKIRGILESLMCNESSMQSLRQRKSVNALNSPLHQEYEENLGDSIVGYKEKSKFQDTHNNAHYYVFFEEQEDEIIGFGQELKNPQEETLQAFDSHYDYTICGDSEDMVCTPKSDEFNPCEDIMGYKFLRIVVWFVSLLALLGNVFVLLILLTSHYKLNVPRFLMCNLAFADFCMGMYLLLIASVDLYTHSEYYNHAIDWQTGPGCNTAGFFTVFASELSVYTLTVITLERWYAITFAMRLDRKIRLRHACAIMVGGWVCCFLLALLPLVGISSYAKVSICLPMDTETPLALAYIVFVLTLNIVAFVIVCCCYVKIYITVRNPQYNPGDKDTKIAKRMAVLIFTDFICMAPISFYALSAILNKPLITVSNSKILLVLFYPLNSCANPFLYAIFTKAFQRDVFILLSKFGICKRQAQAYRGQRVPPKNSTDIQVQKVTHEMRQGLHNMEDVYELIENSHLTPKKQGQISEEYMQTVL
Summary of the method: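 TSHR-HEK293 cells (800/well) plated 18 h, then compounds with Ro20-1724 and TSH at 1.5 ng/mL final, 30 min at room temperature. cAMP quantified by HTRF (cAMP-d2/anti-cAMP-cryptate, 1 h); 15 concentrations in triplicate.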

[8] = target: Estrogen receptor beta (Homo sapiens) (UniProt Q92731); assay: qHTS assay to identify small molecule agonists of the estrogen receptor beta (ER-beta) signaling pathway (AID 1259377; active = well fitted activation curve with a large enough effect in the signal ratio in the repeat runs, not every such curve was filed as active; the % refers to the signal ratio)
Sequence of Estrogen receptor beta (Homo sapiens) (Q92731 whole entry, looked up): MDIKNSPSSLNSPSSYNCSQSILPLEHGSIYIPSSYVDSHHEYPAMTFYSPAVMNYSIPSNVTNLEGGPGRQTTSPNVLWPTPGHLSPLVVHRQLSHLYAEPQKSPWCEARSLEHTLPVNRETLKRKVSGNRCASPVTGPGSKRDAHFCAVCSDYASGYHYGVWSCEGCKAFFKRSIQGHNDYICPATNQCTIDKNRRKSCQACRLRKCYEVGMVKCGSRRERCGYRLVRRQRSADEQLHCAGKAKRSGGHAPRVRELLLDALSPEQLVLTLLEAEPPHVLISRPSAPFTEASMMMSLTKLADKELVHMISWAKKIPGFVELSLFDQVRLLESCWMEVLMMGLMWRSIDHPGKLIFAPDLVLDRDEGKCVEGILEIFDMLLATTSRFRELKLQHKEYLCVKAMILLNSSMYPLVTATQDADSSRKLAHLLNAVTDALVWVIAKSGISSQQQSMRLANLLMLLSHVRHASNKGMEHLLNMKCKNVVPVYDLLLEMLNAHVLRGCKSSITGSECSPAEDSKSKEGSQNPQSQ
Summary of the method: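 HEK293T ER-beta-UAS-bla; 2% charcoal-stripped FBS; cells pre-incubated 6 hr, compound 16 hr, 37C/5% CO2; LiveBLAzer B/G FRET substrate 2 h RT; fluorescence intensity read.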

[9] = target: Androgen receptor (Homo sapiens) (UniProt P10275); assay: qHTS assay to identify small molecule agonists of the androgen receptor (AR) signaling pathway in the presence of an antagonist (AID 1259381); note: nearly all actives have a fitted effect of over 15% in size
Sequence of Androgen receptor (Homo sapiens) (P10275 whole entry, looked up): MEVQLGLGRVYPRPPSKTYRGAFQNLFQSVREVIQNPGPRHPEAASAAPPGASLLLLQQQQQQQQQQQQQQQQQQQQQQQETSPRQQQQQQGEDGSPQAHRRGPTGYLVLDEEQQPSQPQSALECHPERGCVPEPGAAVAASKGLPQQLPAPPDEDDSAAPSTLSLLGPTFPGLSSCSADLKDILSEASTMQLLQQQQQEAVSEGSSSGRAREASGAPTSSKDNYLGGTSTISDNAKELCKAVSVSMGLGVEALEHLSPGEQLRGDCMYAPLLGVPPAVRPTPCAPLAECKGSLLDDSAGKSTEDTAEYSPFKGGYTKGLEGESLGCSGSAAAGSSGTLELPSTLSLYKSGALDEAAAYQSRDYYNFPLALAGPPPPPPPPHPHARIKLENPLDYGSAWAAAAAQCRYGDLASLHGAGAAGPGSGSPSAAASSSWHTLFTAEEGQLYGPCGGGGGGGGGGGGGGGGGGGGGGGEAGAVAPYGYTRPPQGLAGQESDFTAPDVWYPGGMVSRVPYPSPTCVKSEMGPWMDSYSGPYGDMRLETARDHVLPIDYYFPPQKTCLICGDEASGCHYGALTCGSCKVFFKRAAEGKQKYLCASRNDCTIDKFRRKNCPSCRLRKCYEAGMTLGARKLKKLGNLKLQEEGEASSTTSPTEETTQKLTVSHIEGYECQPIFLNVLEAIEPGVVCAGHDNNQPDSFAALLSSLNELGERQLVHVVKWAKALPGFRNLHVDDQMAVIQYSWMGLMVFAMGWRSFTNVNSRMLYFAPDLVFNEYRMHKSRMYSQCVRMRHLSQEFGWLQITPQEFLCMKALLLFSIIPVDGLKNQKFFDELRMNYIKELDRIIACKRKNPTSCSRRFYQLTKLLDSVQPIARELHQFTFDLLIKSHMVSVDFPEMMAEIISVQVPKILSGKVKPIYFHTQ
Summary of the method: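 AR antagonist background: nilutamide 3.0uM final. Cell line: MDA-kb2, MMTV-driven luciferase, responsive to both AR and GR. Exposure 16hr, 37C, no CO2; ONE-Glo luminescence.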

[10] = target: Estrogen receptor beta (Homo sapiens) (UniProt Q92731); assay: qHTS assay to identify small molecule antagonists of the estrogen receptor beta (ER-beta) signaling pathway (AID 1259378; active = well fitted inhibition curve with a large enough effect in the signal ratio in the repeat runs, not every such curve was filed as active; the % refers to the signal ratio; note: potency is the fitted concentration of half-maximal effect)
Summary of the method: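 ER-beta-UAS-bla HEK293T cells in 2% charcoal-stripped FBS medium treated with compound plus 1nM final 17-beta-estradiol for 16 hr at 37C. Beta-lactamase reporter read by FRET substrate fluorescence after 2 hours at room temperature.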

Compound	Potency [1]	Potency [2]	Potency [3]	Potency [4]	Potency [5]	Potency [6]	Potency [7]	outcome [8]	Potency [9]	Potency [10]
Nc1nc2ccccc2[nH]1	inactive	inactive	inactive	inactive	inactive	inactive	inactive			
CCCCC(CC)COC(=O)CC(C(=O)OCC(CC)CCCC)S(=O)(=O)O (centres undefined)	inactive	inactive	26.3 µM (active) and 30.6 µM (active)	29.5 µM (active) and 27.3 µM (active)	inactive			inactive		
CC(C)(C)NC(=O)[C@@H]1CN(Cc2cccnc2)CCN1C[C@@H](O)C[C@@H](Cc1ccccc1)C(=O)N[C@H]1c2ccccc2C[C@H]1O	inactive	inactive	inactive	inactive						
CCCCCCCCCCCC[N+](C)(C)C	384 nM (active) and 24.3 nM (active) and 6.86 µM (active)	13.6 µM (active) and 9.69 µM (active) and 13.7 µM (active)	60.9 µM (active)	68.6 µM (active)		inactive	inactive			
c1ccc2c(c1)-c1cccc3c1c-2cc1ccccc13	inactive and 545 nM (active)	inactive	inactive	inactive	inactive	inactive	inactive			
CCN(CC)C(=S)SSC(=S)N(CC)CC	217 nM (active) and 7.9 nM (active) and 1.33 µM (active)	inactive	222 nM (active) and 133 nM (active)		inactive	inactive	inactive	inactive	inactive	
CCCCCCCCCCCCc1ccccc1O	67.7 µM (active) and 34.4 µM (active)	61.1 µM (active)	30.2 µM (active) and 27.3 µM (active)	47.9 µM (active) and 43.3 µM (active)					inactive	1.35 µM (active)
Cc1cccc([N+](=O)[O-])c1C(=O)O	inactive		inactive	inactive	inactive	inactive	inactive	inactive		inactive
O=C1Nc2ccccc2C1(c1ccc(O)cc1)c1ccc(O)cc1	34.4 µM (active)		inactive	inactive	inactive	inactive	inactive	inactive		27.3 µM (active) and 18.8 µM (active)
CC(N)=O	inactive	inactive	inactive	inactive		inactive	inactive	inactive		
CCCCCCC(O)CCCCCCCCCCC(=O)O (centres undefined)	27.4 µM (active)		inactive and 48.6 µM (active)	inactive and 30.6 µM (active)		inactive	inactive	inactive		inactive
CC(=O)CC(C)=O	inactive	inactive	inactive	inactive	inactive	inactive	inactive			
CN(C)c1ccc(C(=C2C=CC(=[N+](C)C)C=C2)c2ccccc2)cc1	172 nM (active) and 376 nM (active) and 237 nM (active)	3.86 µM (active) and 3.35 µM (active) and 2.66 µM (active)	5.31 µM (active) [middle of 4 runs]	7.5 µM (active) [middle of 4 runs]		inactive	29.8 µM (active) and inactive			
CCC(C)(Oc1ccc(C2(c3ccc(OC(C)(CC)C(=O)O)cc3)CCCCC2)cc1)C(=O)O (centres undefined)	inactive	inactive	inactive	inactive	inactive	inactive	inactive		inactive	
O=C(Oc1ccccc1)c1ccccc1O	inactive and 54.5 µM (active)	inactive	inactive	inactive	inactive	inactive	inactive			
CCn1cc(C(=O)O)c(=O)c2cc(F)c(N3CCNC(C)C3)c(F)c21 (centres undefined)	inactive	inactive	inactive	inactive	inactive	inactive	inactive			
Cc1cc(OCCOCC[N+](C)(C)Cc2ccccc2)ccc1C(C)(C)CC(C)(C)C	10.8 µM (active) and 6.68 µM (active)	54.2 µM (active) and 29.8 µM (active)	27.1 µM (active) and 13.3 µM (active)	21.6 µM (active) and 13.3 µM (active)	inactive	inactive	inactive	inactive	inactive	
CNCCC(Oc1ccc(C(F)(F)F)cc1)c1ccccc1 (centres undefined)	15.2 µM (active)	53.8 µM (active) and 26.6 µM (active)	26.9 µM (active) and 13.3 µM (active)	24 µM (active) and 11.9 µM (active)		inactive	67.7 µM (active) and inactive	inactive		
Nc1cc(Cl)c(-c2cc(Cl)c(N)cc2Cl)cc1Cl	1.09 µM (active) and 864 nM (active)	54.4 µM (active) and 48.6 µM (active)	21.7 µM (active) and 24.3 µM (active)	17.2 µM (active) and 27.3 µM (active)	inactive	inactive			inactive	8.63 µM (active)
N[C@@H]1CONC1=O	inactive		inactive	inactive		inactive	inactive	inactive		inactive
CCCNC(C)C(=O)Nc1ccccc1C (centres undefined)	inactive	inactive	inactive	inactive	inactive	inactive	inactive			
CC[C@]1(O)C[C@@H]2CN(CCc3c([nH]c4ccccc34)[C@@](C(=O)OC)(c3cc4c(cc3OC)N(C)[C@H]3[C@@](O)(C(=O)OC)[C@H](OC(C)=O)[C@]5(CC)C=CCN6CC[C@]43[C@@H]65)C2)C1	0.0376 µM (active)	inactive	inactive	inactive		inactive	inactive			
O=S(=O)(O)c1ccc2nc(-c3ccccc3)[nH]c2c1	inactive	inactive	23.2 µM (active)	32.7 µM (active)		inactive	inactive			
